Reference: the supplement of paper PMC8877412
Structures can show the parent of a compound that is named as a salt. ± gives the uncertainty stated by the source.

Test system: NCC-PMP1-C1
Test: cell viability relative to DMSO control; higher = less growth inhibition
Conditions: 10 µM; 72 h
Description: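 NCC-PMP1-C1 pseudomyxoma peritonei cells were seeded in 384-well plates coated with Matrigel and MEF (1e4 cells). Viability was read after 72 h by CCK-8 and expressed as % of the DMSO control, mean ± SD of duplicates.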

Row | Structure (SMILES) | cell viability [%]
1 | Cc1c(N)nc(C(CC(N)=O)NCC(N)C(N)=O)nc1C(=O)NC(C(=O)NC(C)C(O)C(C)C(=O)NC(C(=O)NCCc1nc(-c2nc(C(=O)NCCC[S+](C)C)cs2)cs1)C(C)O)C(O[C@@H]1O[C@@H](CO)[C@@H](O)[C@H](O)[C@@H]1O[C@H]1O[C@H](CO)[C@@H](O)[C@H](OC(N)=O)[C@@H]1O)c1cnc[nH]1 (some centres undefined) [Bleomycin Sulfate] | 80.5 ± 1.4
2 | CC(=O)OC12COC1CC(O)C1(C)C(=O)C(O)C3=C(C)C(O)CC(O)(C(OC(=O)c4ccccc4)C21)C3(C)C (centres undefined) [10-Deacetylbaccatin-III] | 94.7 ± 12
3 | Cn1c(CCCC(=O)O)nc2cc(N(CCCl)CCCl)ccc21 [Bendamustine HCl] | 127 ± 6
4 | COCC1(CO)C(=O)C2CCN1CC2 (centres undefined) | 115 ± 8.3
5 | C/C=C(\C)C(=O)N[C@@H](c1ccccc1)[C@@H](O)C(=O)O[C@H]1C[C@@]2(O)[C@@H](OC(=O)c3ccccc3)[C@@H]3[C@]4(OC(C)=O)CO[C@@H]4C[C@H](O)[C@@]3(C)C(=O)[C@H](OC(C)=O)C(=C1C)C2(C)C [Cephalomannine] | 74.9 ± 6.8
6 | O=P1(N(CCCl)CCCl)NCCCO1 (centres undefined) [Cyclophosphamide Monohydrate] | 107 ± 9.1
7 | O=C(O)CCCc1ccc(N(CCCl)CCCl)cc1 [Chloroambucil] | 87 ± 20
8 | O=P1(NCCCl)OCCCN1CCCl (centres undefined) [Ifosfamide] | 106.5 ± 0.13
9 | O=C1C2CCN(CC2)C1(CO)CO | 78.8 ± 3.1
10 | CC[C@@]1(O)C(=O)OCc2c1cc1n(c2=O)Cc2cc3ccccc3nc2-1 [Camptothecin] | 82.2 ± 14
11 | NCCCNCCSP(=O)(O)O [Amifostine] | 95.3 ± 16
12 | C=CCN1CC[C@]23c4c5ccc(O)c4O[C@H]2C(=O)CC[C@@]3(O)[C@H]1C5 [Naloxone HCl] | 1.93 ± 1.3
13 | N.N.[Cl][Pt][Cl] [Cisplatin] | 102 ± 3.3
14 | C=C1C[C@@H]2[C@H](CC[C@]3(C)C(=O)CC[C@@H]23)[C@@]2(C)C=CC(=O)C=C12 [Exemestane] | 138 ± 5.7
